# This is one part of the list. A call without a number means that no potency is given here. Results filed as inconclusive are left out. Calls of active or inactive are those of the source. Calls come from the whole dose curve.
# Assay: Cycloheximide Counterscreen for Small Molecule Inhibitors of Shiga Toxin (Confirmatory)
# Conditions: protein synthesis reporter, Shiga toxin assay; series mostly up to 38.3 µM
# Potency is the fitted concentration of half-maximal effect.
row,SMILES,Potency
1,O=C(c1cc(-c2cccc(O)c2)on1)N1CCc2ccccc2C1,inactive
2,COc1ccc(S(=O)(=O)Nc2ccc3c(c2)OCO3)cc1Cl,inactive
3,CCCc1nc2ccccc2c(=O)n1NC(=O)c1c(O)c2ccccc2[nH]c1=O,inactive
4,Cc1nc(SCC(=O)Nc2cc(C)on2)c2c3c(sc2n1)CCCC3,inactive
5,COc1ccc(N(CCC#N)S(=O)(=O)c2ccc(Cl)cc2)cc1,inactive
6,COc1ccc(-c2noc(COc3ccc(Cl)c(C)c3)n2)cc1,inactive
7,Cc1ccc(-c2cc(C(=O)N3CCc4ccccc4C3)no2)cc1,inactive
8,O=C(COC(=O)c1cccs1)Nc1ccccc1Cl,inactive
9,Nc1nonc1C(=O)NCCc1ccccc1,inactive
10,Cc1cc(C(=O)COC(=O)C2CC2)c(C)n1-c1ccc(F)cc1,2000 nM (active)
11,COc1ccccc1N1N=C(c2cccs2)CC1c1ccccc1 (stereo not drawn),inactive
12,CCOc1ccc(NC(=O)Nc2ccc(N(C)C(C)=O)cc2)cc1,inactive
13,CN(Cc1nc2ccc(F)cc2[nH]1)Cc1nc(CC2CC2)no1,inactive
14,COc1ccc(C(=O)Nc2ccccc2C(=O)NCc2ccco2)cc1,inactive
15,C=CCNC(=O)c1ccc(C)c(Br)c1,inactive
16,CC(=O)c1ccc(N2CCN(C(=O)c3ccc4nc[nH]c4c3)CC2)cc1,inactive
17,CCN1CCN(Cc2c(O)ccc3c(=O)c(-c4ccc(OC)c(OC)c4)c(C(F)(F)F)oc23)CC1,inactive
18,CSCc1cc(N2CCOCC2)nc(SCc2ccc(Cl)cc2Cl)n1,inactive

# Source: PubChem BioAssay AID2318 (National Center for Advancing Translational Sciences (NCATS), 2010)
